Source: PubChem (The Scripps Research Institute Molecular Screening Center)
FBW7 activator – human FBW7 E3 ligase activation, primary screen | normalized activity (activation), % at 26.1 µM | Q969H0 | 0.13% of 650,000 active | AlphaScreen FBW7–phospho-cyclin E peptide binding, activator screen; in the data active means normalized activity above about 1.9%;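 further: purified mutant Fbw7 with reduced substrate affinity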
TEAD-YAP block – TEAD-YAP interaction inhibition; inhibition, % at 9.12 µM; HEK-TIYL cells, TEAD-Gal4/YAP UAS-luciferase luminescence; 1.4% of 640,000 active; AID 1259422; in the data active means inhibition above about 32%
GPR151 ag – activates the human receptor GPR151. Q8TDV0. PathHunter beta-arrestin GPR151 cells, luminescence. activation, % at 11.2 µM. 1% of 650,000 active. AID 1508602; in the data active means activation above about 4.9%
Target sequence (Q8TDV0 whole entry, looked up): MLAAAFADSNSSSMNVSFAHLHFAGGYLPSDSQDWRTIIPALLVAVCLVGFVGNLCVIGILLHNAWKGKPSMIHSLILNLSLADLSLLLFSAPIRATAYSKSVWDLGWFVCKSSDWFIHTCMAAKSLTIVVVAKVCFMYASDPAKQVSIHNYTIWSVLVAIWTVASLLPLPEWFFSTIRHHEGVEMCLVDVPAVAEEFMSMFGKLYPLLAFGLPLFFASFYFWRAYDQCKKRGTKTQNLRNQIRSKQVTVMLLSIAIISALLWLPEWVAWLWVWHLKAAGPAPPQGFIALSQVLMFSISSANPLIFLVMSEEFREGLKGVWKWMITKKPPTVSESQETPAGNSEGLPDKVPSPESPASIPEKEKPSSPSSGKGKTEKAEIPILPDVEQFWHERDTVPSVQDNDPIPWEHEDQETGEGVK
MITF primary – blocks human microphthalmia-associated transcription factor; 0.91% of 650,000 active; AlphaScreen MITF homodimerization, bead proximity signal; inhibition, % at 2.6 µM; O75030; in the data active means inhibition above about 50%
GPR151 conf act – confirmation of human GPR151 activators | GPR151 PathHunter beta-arrestin cells, luminescence, 90 min; % of EA-reagent control over plate median | shares compounds with GPR151 ag | activation, % at 11.2 µM | 6,700 tested, under 10 active;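 active means mean percent activation across replicates above the confirmation screen cutoff of 4.91%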
GPR119 ag – GPR119 activation, counter-screen for GPR151 activators; shares compounds with GPR151 ag; GPR119 PathHunter beta-arrestin cells, luminescence, 90 min; 0 = compound-well median, 100 = enzyme-acceptor control; activation, % at 11.2 µM; 0.3% of 6,700 active;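 active means mean percent activation in the counterscreen above 29.09%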;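 further: counterscreen on off-target GPR119 to flag nonselective hits from the GPR151 activator screen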
A number is an active result; 0 = inactive; - = no result shown; ! = not active in a repeat. The list is not random: actives were taken first. Their share in the collection is about 3.5%.

SMILES	FBW7 activator	TEAD-YAP block	GPR151 ag	MITF primary	GPR151 conf act	GPR119 ag
NC(=O)CSc1nnc2n(Cc3ccccc3)c3ccccc3n12	0	0	6.1	0	0	0
COc1cccc2c(SCC(=O)N/N=C/c3ccc(O)cc3O)cc(C)nc12	0	0	0	0	-	-
COCCNC(=O)c1ccccc1NC(=O)C(C)N(c1ccc(OC)cc1)S(C)(=O)=O (stereo not given)	0	0	6.7	0	0	0
Cc1ccc2c(c1)cc(CN(Cc1cccs1)C(=O)C1CC1)c1nnnn12	0	0	5.4	0	0	0
Cc1c(C(=O)O)[nH]c2c1C(=O)CC(c1ccc(Cl)cc1)C2 (stereo not given)	0	0	0	0	-	-
COc1ccc(C2(O)CN(c3cc(OC)ccc3OC)C3=[N+]2CCCS3)cc1 (stereo not given)	0	0	0	0	-	-
CCCCNCC(=O)NN(c1ccccc1)c1ccccc1	0	0	0	0	-	-
CCCCCCCCCCCCCCCCOP(=O)(O)OCC[N+](C)(C)C	0	0	11!	0	0	0
O=C(O)CCC(NCC(O)Cn1c2ccccc2c2ccccc21)C(=O)O (stereo not given)	0	0	5.6	0	0	0
O=[N+]([O-])c1ccc(N2N=C(c3ccccc3)CC2c2ccccc2)cc1 (stereo not given)	0	0	0	0	-	-
COC(=O)NCCc1nc2ccccc2n1Cc1c(F)cccc1Cl	0	0	0	0	-	-
CCCCCC(=O)CC[C@@H]1[C@@H](CC(=O)CCCCC(=O)O)[C@@H](O)C[C@H]1O	-	-	0	0	-	-
Cc1cccc(CN2CCN(C3CCCCCC3)CC2)c1	0	0	0	0	-	-
Cn1ncc(Cl)c1C(=O)Nc1ccc(Cl)c(Cl)c1	0	0	0	0	-	-
O=C(COc1ccc(Cl)cc1Cl)Nc1cc(-c2ccccc2)nn1CCO	0	0	5.9	0	0	0
CCc1nnc(-c2cc3ccccc3n2CC(=O)Nc2cccc(Cl)c2)o1	0	0	5.3	0	0	0
O=S(=O)(NC1CCCCCCC1)c1ccccc1	0	0	0	0	-	-
NC(=O)c1cc(NC(=O)COc2ccc(Cl)c3ccccc23)cc(C(N)=O)c1	0	0	0	0	-	-
Cc1cc(NC(=O)CSc2nc3ccccc3c(=O)n2CCC(=O)N2CCN(c3ccccc3)CC2)n[nH]1	0	0	0	0	-	-
COc1ccc(C2/C(=C(/O)c3ccccc3)C(=O)C(=O)N2CCCn2ccnc2)c(OC)c1 (stereo not given)	0	0	5.9	0	0	0
C1=CC2CC1CC2CN1CCN(C2CCCCC2)CC1 (stereo not given)	0	0	0	0	-	-
N/C(=N\OC(=O)c1ccncc1)c1cccnc1	0	0	5.8	0	0	0
COc1ccccc1NC(=O)CSc1nc2cc3c(cc2cc1C#N)OCO3	0	0	0	0	-	-
COc1ccc(C(=O)NNS(=O)(=O)N(C)C)cc1OC	0	0	0	0	-	-
CN(C)C=Nc1ncc2c3ccccc3n(CCN(C)C)c2c1C#N	0	0	0	0	-	-
SMILES	FBW7 activator	TEAD-YAP block	GPR151 ag	MITF primary	GPR151 conf act	GPR119 ag
CC(=O)NCC1Cc2cccc(-c3ccc(S(C)(=O)=O)cc3)c2O1 (stereo not given)	0	0	7.3	0	0	0
O=C(NCc1ccccc1)c1ccc2nc(N3CCc4ccccc4C3)sc2c1	0	0	5.6	0	0	0
CCN(CC)C(=O)[C@@H]1C[C@@H](NCc2ccncc2)CN1Cc1ccc(Cl)cc1	0	0	0	0	-	-
COC(=O)c1ccc(C2C3=C(CC(C)(C)CC3=O)N(c3cccc(C(F)(F)F)c3)C3=C2C(=O)CC(C)(C)C3)cc1	0	0	6.8	0	0	0
C=CCNC(=O)CN1CCN(C(c2ccccc2)c2ccccc2)CC1	0	0	6.2	0	0	0
COc1cccc(-n2c(=S)sc3c(=O)n(-c4ccccc4)c(SCC4CCCO4)nc32)c1 (stereo not given)	0	0	0	0	-	-
O=C(CN1C(=O)S/C(=C\c2cccs2)C1=O)N1CCCC1	0	0	5.5	0	0	0
O=C1N=C(N2CCOCC2)S/C1=C\c1cccc2ccccc12	0	0	6.1	0	0	0
COCC(C)n1c(C)cc(C(=O)COC(=O)c2c(OC)cccc2OC)c1C (stereo not given)	0	0	0	0	-	-
CC(C)c1ccc(NC(=O)c2cc(S(=O)(=O)N3CCc4ccccc43)ccc2F)cc1	0	0	7.4	0	0	0
Cc1ccc(NC(=O)c2cc(S(=O)(=O)N3CCCCCC3)ccc2F)cc1Cl	0	0	6.2	0	0	0
Cc1nn(C(=O)c2ccccc2)c(C)c1CN1C(=O)c2ccccc2C1=O	0	0	0	0	-	-
O=C1Nc2ccccc2N(O)N1c1cccc(Br)c1	0	0	7.7	0	0	0
O=C(Nc1cnccn1)C(Sc1ccccc1)c1ccccc1 (stereo not given)	0	0	0	0	-	-
O=C(NCCCc1ccccc1)c1cc(COc2ccccc2)on1	0	0	0	0	-	-
Cc1ccc(NC(=O)Cn2nnc(-c3ccccc3NC(=O)c3cccc(C)c3)n2)cc1	0	0	5.0	0	0	0
Cc1cccc(NC(=O)c2cc(S(=O)(=O)NC3CCCC(C)C3C)ccc2F)c1C (stereo not given)	0	0	0	0	-	-
COCCNC(=O)c1ccc(Cn2c(SCC(=O)NCc3ccco3)nc3ccc(Br)cc3c2=O)cc1	0	0	0	0	-	-
CC(C)[C@@H](CO)Nc1ccc2ncc(-c3ccc(N(C)C)cc3)n2n1	0	0	0	0	-	-
Cc1ccc(OCCCCn2cnc3ccccc3c2=O)cc1	0	0	5.5	0	0	0
COc1cccc(CN2CCNC(=O)C2CC(=O)N(C)Cc2nc(C)cs2)c1OC (stereo not given)	0	0	5.7	0	0	0
Cc1cc(NCCO)n2c(nc3ccccc32)c1C#N	0	0	0	0	-	-
COc1ccc(CNC(=O)CCCn2c(SCC(=O)Nc3ccc(OC)cc3OC)nc3cc4c(cc3c2=O)OCO4)cc1	0	0	0	0	-	-
COc1ccc(/C(N)=N/OC(=O)c2ccc(OC(C)=O)cc2)cc1OC	0	0	0	0	-	-
COc1ccc(N/N=C(/C#N)C(=N)N2CCCCCC2)cc1	0	0	0	0	-	-
SMILES	FBW7 activator	TEAD-YAP block	GPR151 ag	MITF primary	GPR151 conf act	GPR119 ag
Cc1ccc(OCCCN2CCN(C)CC2)c(C(C)(C)C)c1	0	0	0	0	-	-
CCOC(=O)C(=CNc1cccc(NC(C)=O)c1)C(=O)OCC	0	0	0	0	-	-
O=c1[nH]c(Cc2ccccc2)nc2c1C1(CCCCC1)Cc1ccccc1-2	0	0	5.1	0	0	0
CCCCOc1ccccc1NC(=O)C(C(F)(F)F)C(F)(F)F	0	0	0	0	-	-
Cn1nnnc1Sc1ccc(C(N)=O)cc1[N+](=O)[O-]	0	0	0	0	-	-
O=C(c1ccc(Cl)cc1)c1cc(NC(=O)c2cc(Br)cc(Br)c2O)ccc1Cl	0	0	8.2	0	0	0
